Values joined by “and” are separate entries in the source; they are usually repeats but may differ in a detail not shown here. Identical values can stand only once. Out of some 34,000 compounds screened, about 290 (0.85%) showed an effect of 50% or more. Only a selection was taken, and strong results are over-represented in it overall.
System: Plasmodium falciparum
Assay: Plasmodium falciparum sporozoite viability assay
Format: functional, organism-based
Set-up: scale not given: in the data most compounds retested in dose-response had high values

SMILES	Percent Effect	Percent Effect (10 mM as filed; unlikely as a test dose)
O=C(O)[C@@H]1CCN(C(=O)Cc2ccccn2)[C@@H]1c1ccc(F)cc1	2.558%	
O=C(c1ccc(-c2cccc3c2CCNC3)o1)N1CCCCC1	-26%	
COc1cccc(Nc2nc(C3CCNCC3)c3sc(C)c(C)n23)c1.Cl		77.36% and 36.71% and 52.33%
CN1CCC(CCc2ccnc(Nc3cnccn3)c2)CC1	-4.215%	
O=C(Nc1ccccc1F)c1nn(C2CCS(=O)(=O)C2)c2c1CCCC2 (stereo not given)		38.15% and 35.56%
CC(=O)N1CCCC(Cc2cncc(Br)c2)C1 (stereo not given)	6.529%	
Cn1ncc2c1CCCC2NCc1cccnc1 (stereo not given)	6.267%	
Cc1noc(C)c1C(=O)NCc1cccnc1N(C)C	5.354%	
COc1ccc(NC(=O)c2cnc(C3CCN(C)CC3)nc2C)cc1	-1.219%	
c1cncc(-c2noc(CN3CCc4cncnc4C3)n2)c1	1.959%	
CSCCc1nc(C(C)C)nn1-c1ccncc1C		-19.09% and -18.73%
N#Cc1ccc(NCCC(=O)N2CCCc3ccccc32)nc1	-11.08%	
CCOCCCNC(=O)C1(C)CCC(=O)N1Cc1ccccc1F (stereo not given)	-5.282%	
COc1ccc2cc(C3CN(C(=O)CN4CCCC4)CCO3)ccc2c1 (stereo not given)		56.27% and 53.19% and 50.16%
c1ccn2c(C3CCCN3Cc3nc(C4CC4)no3)nnc2c1 (stereo not given)	-1.432%	
CCN1CCN(CCCNc2ncccn2)CC1	-11.01%	
CCOc1ccc(-c2cc(=O)n3c(n2)CCCCC3)cc1	-4.121%	
CN1CCN(S(=O)(=O)c2ccc(Cl)c(Cl)c2)c2cnccc21		-22.78% and -8.887%
COc1ccc(-c2cc(C3CCCNC3)ccn2)cc1.Cl (stereo not given)	3.809%	
Brc1cccc(-c2nnc(CNCCn3cccn3)o2)c1	2.399%	
CCOCc1nn(CC2CC2)c2c1CN(Cc1cccs1)CC2.O=C(O)C(F)(F)F.O=C(O)C(F)(F)F	6.48%	
c1ccc(OCCN2CCc3c(ncn3C3CC3)C2)cc1	1.314%	
Clc1ccc(OCCCN2CCN(c3cnccn3)CC2)cc1	-11.56%	

SMILES	Percent Effect	Percent Effect (10 mM as filed; unlikely as a test dose)
c1csc(-c2nc(CN3CCOC(Cn4cccn4)C3)cs2)c1 (stereo not given)	3.015%	
CCSCCNC(=O)c1cnc(-c2ccccc2)nc1O	2.095%	
NC(=O)c1nc2c(s1)CCN(C(=O)Nc1ccccc1)CC2	13.34%	
CC(=O)N(Cc1ncc(C)o1)C1CCN(Cc2csc(C)n2)C1 (stereo not given)	8.537%	
NC(=O)C1CCN(Cc2csc(-c3ncccn3)n2)CC1		-22.27% and -16.43% and -15.46%
c1ccc(CCN2CCc3c(ncn3C3CC3)C2)nc1		67.57% and 58.81%
CCNC(=O)NCCc1csc(N2CCCC2)n1	-15.2%	
CC(C)Cc1nc(CO)n(-c2ccc3c(c2)OCCO3)n1		46.72% and 37.75%
CC(C)c1nc2c(n1C)CCN(Cc1nc(-c3cccs3)no1)C2		44.7% and 61.16% and 58.76%
COc1c(C2CCCN2Cc2noc(C(C)C)n2)c(C)nn1C (stereo not given)	4.307%	
CNC(=O)c1cn[nH]c1C1CCCN1C(=O)c1cccnc1 (stereo not given)	6.523%	
Cc1cccc(C(=O)Nc2ccc(OC3CCN(C)CC3)cc2)c1		84.14% and 90.45% and 76.34%
Cc1nc(Nc2nccs2)cc(C2CCCN2)n1.Cl (stereo not given)	-7.871%	
C[C@]1(O)CN(CCO)CC[C@@H]1Oc1cccc(F)c1	17.57%	
CN(C)S(=O)(=O)NCC1CCN(Cc2ccccc2F)CC1		-11.15% and -13.88%
Cc1cn2c(n1)CCC(NC(=O)c1[nH]ncc1Br)C2 (stereo not given)	-6.244%	
CC(C)c1nc2c(n1C)CCN(Cc1nc(-c3ccoc3)no1)C2		83.83% and 76.55% and 70.15%
O=C1C(NCc2nnc3n2CCCC3)CCCN1c1ccccc1 (stereo not given)	6.53%	
CN(CC(=O)NCC1CCCO1)Cc1nc2c(s1)CCCC2 (stereo not given)		56.93% and 58.41%
CN(Cc1cccs1)C(=O)Cn1cc(NC(=O)C(C)(C)C)cn1	-1.695%	
CC(C)N(Cc1nc(-c2cccs2)no1)CC1CCC(=O)N1 (stereo not given)	3.846%	
Cc1nc2cc(-c3nccn3C)nn2c(N2CCCC2)c1C	12.19%	

— ChEMBL document CHEMBL3988442, “University of Dundee, Small-Polar-MMV Screening Library” (2021)
